CRFBP-R2 block – antagonists of CRF-binding protein/CRF-R2 receptor complex | HEK293 CRF-R2/CRF-BP, CRF-induced calcium fluorescence | hit rate 0.59% among 350,000 | inhibition, % at 11.8 µM;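 active = inhibition of the ligand-induced calcium signal above about 50% at the single tested concentration, limit read from the data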
SKN-1 block – inhibitors of C. elegans SKN-1; C. elegans VP596 Pgst-4::GFP/RFP ratio, acrylamide-induced, 24 h; inhibition, % at 21.8 µM; hit rate 0.49% among 360,000;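 active = interference check ratio from 0.5 to 1.5 plus GFP to RFP signal ratio inhibition reaching or exceeding a fixed threshold, cut at about 30% in these data, passing the limit was not always enough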
Cardio protect – myocardial damage modulation in H9c2 cells | H9c2 cardiomyocytes, H2O2 injury protection, ATPLite, 2 h | protection from H2O2 cell death, % at 20 µM | hit rate 0.63% among 360,000 | AID 588492;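 active = compounds giving at least 50% protection of heart cells from peroxide-induced death in the single-dose screen, raw or plate-pattern-corrected value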
CRFR2-BP ag – CRF-BP/CRF-R2 complex agonism; activation, % at 13.2 µM; hit rate 0.46% among 350,000; HEK293 CRF-R2/CRF-BP, calcium dye fluorescence (FLIPR); percent of saturating CRF peptide response; AID 588473;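 active = activation of at least 50%, plus an integration ratio under a set limit after plate pattern correction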
hiPSC survival – enhancers of human iPSC single-cell survival; hiPSC single-cell survival, ATPlite luminescence; 100% = ROCK inhibitor wells, 0% = DMSO; survival enhancement, % at 20 µM; hit rate 0.044% among 360,000; in the data active = survival enhancement above about 18%;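 note: cells exposed to compounds for 16 hours before the ATP read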
TAG inh – triacylglycerol accumulation inhibition; H9c2 cells, Nile Red lipid (TAG) fluorescence; cells loaded with 200 µM oleic acid; AID 651582; hit rate 0.66% among 230,000; inhibition, % at 12.5 µM;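 active = pattern-corrected inhibition of lipid staining of at least 50% with the nuclear-stain viability signal not falling by more than 50%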
Large screens that a line does not name were inactive. An excerpt weighted towards active compounds, which were near 2.5% of everything screened.

Cc1ccc(Cc2c(-c3ccc(Cl)cc3)nc3c(Cl)cc(C(F)(F)F)cn23)cc1	none (no result: CRFBP-R2 block, CRFR2-BP ag, TAG inh)
COc1ccc(NC(=O)COc2ccc(/C=N/NC(=O)c3cccnc3)cc2OC)cc1	none (no result: TAG inh)
C=CCn1c(-c2ccc(OC)cc2)nc2ccccc21	CRFR2-BP ag 154
CNC(=O)/C(C#N)=C/c1c(N(Cc2ccccc2)Cc2ccccc2)nc2ccccn2c1=O	Cardio protect 56 (no result: TAG inh)
CN(CC(=O)NCc1ccc(F)cc1)CC(=O)Nc1ccc(Cl)c(C(F)(F)F)c1	none
O=C(Nc1nc(-c2ccccn2)cs1)c1cc2ccccc2o1	none
Cn1c(-c2ccccc2)c(Sc2ccccc2)c2cc(-c3ccc4[nH]ccc4c3)ccc21	none (no result: CRFBP-R2 block, Cardio protect, CRFR2-BP ag, TAG inh)
O=C(N[C@@H]1CC[C@@H](CCNC(=O)C2CCOCC2)O[C@@H]1CO)c1ccncc1	none (no result: CRFBP-R2 block, Cardio protect, CRFR2-BP ag, hiPSC survival, TAG inh)
CCN(CC(=O)Nc1c(F)cccc1F)C(=O)CCc1nc2ccccc2c(=O)[nH]1	Cardio protect 64
O=C(CCN1CCN(Cc2ccccc2)CC1)NNC(=O)Nc1cccc(C(F)(F)F)c1	none (no result: TAG inh)
CCOc1ccccc1N(CC(=O)N1CCC(C)CC1)S(=O)(=O)c1ccc(C)cc1	none
Cc1ccc2nc(N3C(=O)C(O)=C(C(=O)c4ccc(C)o4)C3c3cccc(O)c3)sc2c1 (stereo not drawn)	CRFBP-R2 block 96
COc1ccccc1Cc1c(-c2ccc(OC)c(OC)c2)nc2ccc(Cl)cn12	none (no result: CRFBP-R2 block, CRFR2-BP ag, TAG inh)
Cc1[nH]c2ccccc2c1/C=N/NC(=O)c1cc(-c2cccs2)[nH]n1	Cardio protect 51.0 (no result: TAG inh)
C=CCNc1oc(-c2ccc(Cl)cc2)nc1C#N	Cardio protect 51.7
CCCCNC(=O)C1(C)CCC(=O)N1C1CCN(Cc2ccccc2)CC1 (stereo not drawn)	none (no result: CRFBP-R2 block, CRFR2-BP ag, TAG inh)
COc1ccccc1NC(=O)c1ccccc1S(=O)(=O)c1ccccc1[N+](=O)[O-]	none
Cc1cc(C)cc(NS(=O)(=O)c2ccc3[nH]cc(C(=O)N4CCc5ccccc54)c(=O)c3c2)c1	CRFR2-BP ag 61
c1ccc(CCNc2ncnc3c2cnn3-c2ccccc2)cc1	SKN-1 block 35.3 (no result: TAG inh)
COc1ccc(CN2C(=NC(=O)C3CC3)SC3CS(=O)(=O)CC32)cc1OC (stereo not drawn)	none (no result: TAG inh)
Cc1cc(NC(=O)CSc2nnc(-c3ccncc3)n2-c2ccc(F)cc2)no1	SKN-1 block 42.4
CN1C(=O)c2cccc3c(N(C)C)ccc(c23)C1=O	CRFR2-BP ag 55.0
O=C(Nc1nc(-c2ccccc2)cs1)c1ccccc1NS(=O)(=O)c1ccc(F)cc1	CRFBP-R2 block 101, CRFR2-BP ag 65
COc1cc2c(cc1OC)/C(=C/C(=O)c1ccc(OC)c([N+](=O)[O-])c1)NCC2	CRFBP-R2 block 57 (no result: TAG inh)
OCC(CO)(CO)N=Cc1cc(Br)ccc1O	Cardio protect 57.6 (no result: TAG inh)
O=C(COC(=O)CNC(=O)c1ccccc1)NC12CC3CC(CC(C3)C1)C2	none
CC(=O)Nc1ccc(S(=O)(=O)N(Cc2ccccc2)C(C)C)cc1	none
NC1=NC[C@@H](CC2CCCCC2)N1CCc1cc(C(F)(F)F)cc(C(F)(F)F)c1	CRFR2-BP ag 78
COCCNC(=O)c1ccc(-c2cn[nH]c2)c2ccoc12	hiPSC survival 31.4 (no result: CRFBP-R2 block, CRFR2-BP ag)
CC(C)CN1CCC1(C)C(=O)Nc1cc(-c2ccccc2)nn1C (stereo not drawn)	none (no result: CRFBP-R2 block, CRFR2-BP ag)
COc1ccc2c(c1)OC[C@H]1[C@H]2N2C(=O)CNC(=O)[C@@]2(C)[C@H]1c1ccccc1	none (no result: SKN-1 block, Cardio protect, hiPSC survival, TAG inh)
c1ccc(Oc2cc(-c3ccccc3)ncn2)cc1	SKN-1 block 49.7
CCOC(=O)C1=Nc2ccccc2C1=[N+]=[N-]	Cardio protect 72
Clc1ccc(CSc2ccc(-c3ccco3)nn2)cc1	none
COc1ccc(CCN2C(=O)CC(Cc3ccc(Br)cc3)C2=O)cc1OC (stereo not drawn)	none (no result: TAG inh)
O=C(COC(=O)c1ccc(S(=O)(=O)NCc2ccco2)cc1)Nc1ncc(Cl)cc1Cl	none (no result: TAG inh)
COc1cc(OC)cc(C(=O)NC2CC3CCC(C2)N3Cc2ccco2)c1 (stereo not drawn)	CRFBP-R2 block 58.2
COc1ccc(CN2C(=O)c3ccccc3C2c2nnnn2-c2ccc3c(c2)OCCO3)cc1OC (stereo not drawn)	none (no result: CRFBP-R2 block, Cardio protect, CRFR2-BP ag, TAG inh)
Nn1c(=S)[nH]c2sc3c(c2c1=O)CCCC3	SKN-1 block 36
Cn1cccc1/C=C1/SC(=S)N(CC(=O)O)C1=O	none
CNc1ccc2c3c(cccc13)C(=O)N(C)C2=O	CRFR2-BP ag 170.2 (no result: TAG inh)
O=C(CSc1nnc(CNC(=O)c2ccco2)o1)Nc1cccc(F)c1	none (no result: TAG inh)
C=C1CCc2c([nH]c3ccc(OCC(C)C)cc23)C1=O	none (no result: TAG inh)
CC(=O)n1cc(N(C(=O)CCl)c2ccccc2)c2ccccc21	TAG inh 65.3
COc1ccc(-c2sc3cc4c(cc3c2-c2ccc(OCCN3CCOCC3)cc2)OCO4)cc1	none
CC(=O)c1c(C)n(-c2cccc(Cl)c2)c2ccc(O)cc12	Cardio protect 62 (no result: TAG inh)
CCOc1ccccc1C(=O)Nc1ccc(-n2nncc2C(C)(C)C)cc1	SKN-1 block 35
CC(=O)c1ccc(N=Cc2c(O)n(-c3cc(Cl)ccc3N3CCOCC3)c(=O)c3ccccc23)cc1	TAG inh 52.3
COc1cc(CN2C[C@@H](CO)O[C@@H](n3cnc4c(Nc5ccccc5)ncnc43)C2)cc(OC)c1OC	Cardio protect 79 (no result: CRFBP-R2 block, CRFR2-BP ag)
O=C(C[C@H]1C[C@@H]2c3cc(NS(=O)(=O)c4ccccc4)ccc3O[C@@H]2[C@H](CO)O1)N1CCOCC1	CRFBP-R2 block 51.9
O=C(COC(=O)COc1ccc(Cl)cc1Cl)NC1CCCC1	none
CCOC(=O)c1c(C)[nH]c(C(=O)COC(=O)c2oc3ccc(OC)cc3c2C)c1C	SKN-1 block 37
O=C(Oc1ccccc1)c1cc(O)c(O)c(O)c1	Cardio protect 75 (no result: CRFBP-R2 block, CRFR2-BP ag, TAG inh)
Cc1cc(C(=O)N/N=C/c2c(C)[nH]c3ccccc23)n[nH]1	none
Cc1cccc(C(C)C)c1NC(=O)C(C)OC(=O)Cc1n[nH]c(=O)c2ccccc12 (stereo not drawn)	Cardio protect 70.9
CCCN1C(=O)/C(=C/C=C2\N(CC)c3ccccc3C2(C)C)SC1=S	CRFR2-BP ag 169.5
O=C1C(=Cc2ccccn2)CCc2ccccc21	SKN-1 block 39
Cc1cc2ccccc2n1CCNC(=O)c1cccs1	SKN-1 block 46.0
CN(C)CCCNc1cc(C(C)(C)C)nc2c(-c3ccc(Cl)cc3)cnn12	SKN-1 block 41
